The values that follow come from PubChem BioAssay (NCATS).

A number with no mark means an inactive call. Records with an inconclusive call do not appear. Active and inactive are the calls of the source. Unless noted, calls come from the whole dose curve; as a rule, active = well fitted curve in the direction sought with a large enough effect; inconclusive = small, poorly fitted or top-dose-only effect, or another doubt; inactive = no such curve, though single readings can be large; an effect the other way counts as inactive or inconclusive.

Assay [1] concerns the target Glucocorticoid receptor (Homo sapiens) (UniProt P04150). As to the kind of experiment: GR-GFP Redistribution (AID 450;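 active = compounds whose dose series gives a full or clear partial fitted curve of increased nuclear translocation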; note: potency is the fitted concentration of half-maximal effect). Particulars: U2OS GR-GFP nuclear translocation, laser cytometry, 2 h.
Assay [2] shares this target. Kind of assay: GR-EFC Redistribution (AID 451; calls by dose curve; note: potency is the fitted concentration of half-maximal effect). Particulars: CHO-K1 GR-EFC translocation, beta-gal luminescence, 2 h. In a few lines: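 CHO-K1 cells expressing nuclear EA and GR-ED fragments of b-gal; compounds titrated up to 46 uM final, 2 h at 37 C. GR nuclear translocation read as complemented b-gal luminescence after 1 h RT detection.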
The target of assay [3] is Mitogen-activated protein kinase 10 (Mus musculus) (UniProt Q61831). As to the kind of experiment: JNK3 AlphaScreen Assay (AID 530; active = well fitted curve in either direction with a large enough effect, not every such curve was filed as active;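 note: kinase came from lysate of stimulated human HepG2 cells; signal reports phosphorylation of biotinylated GST-cJun 1-79 at Ser73 with 10 µM ATP; series mostly up to about 57 µM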). In a few lines: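 Pre-activated (IL-1β/TNFα) JNK3 in HepG2 lysates phosphorylates biotin-GST-cJun(1-79), 10 uM ATP; anti-phospho-cJun(Ser73) AlphaScreen read at room temperature, pH 7.6 Tris buffer. Compounds pre-incubated 15 min as titrations.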
(Bead proximity is the source of the signal in Alpha formats.)

Assay [4] deals with 3',5'-cyclic-AMP phosphodiesterase 4B (Homo sapiens) (UniProt Q07343). As to the kind of experiment: qHTS Assay for Inhibitors of PDE-IV (AID 607; active = well fitted activation curve with a large enough effect in the main read-out, with a control signal flat, not every such curve was filed as active). In a few lines: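 Live HEK293 cells with a modified cyclic nucleotide-gated (CNG) channel report intracellular cAMP via membrane-potential dye fluorescence (ex 535/em 590 nm). Endogenous PDE-IV was targeted. Compounds were tested at up to 22.9 uM final; RO 20-1724 100 uM served as control.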
Sequence of 3',5'-cyclic-AMP phosphodiesterase 4B (Homo sapiens) (Q07343 whole entry, looked up): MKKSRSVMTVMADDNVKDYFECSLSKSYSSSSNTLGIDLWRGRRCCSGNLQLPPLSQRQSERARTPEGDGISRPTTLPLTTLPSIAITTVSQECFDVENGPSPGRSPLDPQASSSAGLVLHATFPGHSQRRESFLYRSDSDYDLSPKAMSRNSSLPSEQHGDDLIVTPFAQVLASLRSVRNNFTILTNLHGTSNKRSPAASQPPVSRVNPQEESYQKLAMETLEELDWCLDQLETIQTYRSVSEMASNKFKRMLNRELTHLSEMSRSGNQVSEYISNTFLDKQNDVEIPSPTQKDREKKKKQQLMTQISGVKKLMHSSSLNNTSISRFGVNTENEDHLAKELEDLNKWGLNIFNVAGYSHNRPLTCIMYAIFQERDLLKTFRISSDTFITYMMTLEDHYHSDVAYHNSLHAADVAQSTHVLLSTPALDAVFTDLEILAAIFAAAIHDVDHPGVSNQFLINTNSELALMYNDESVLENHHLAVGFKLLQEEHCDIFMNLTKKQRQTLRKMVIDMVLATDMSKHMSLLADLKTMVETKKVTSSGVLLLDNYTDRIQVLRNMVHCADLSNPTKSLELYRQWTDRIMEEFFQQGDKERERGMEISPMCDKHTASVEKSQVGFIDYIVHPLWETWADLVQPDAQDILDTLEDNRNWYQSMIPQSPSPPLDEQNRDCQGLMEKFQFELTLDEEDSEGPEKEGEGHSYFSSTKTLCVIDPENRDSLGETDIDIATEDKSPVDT
In general terms: In qHTS, concentration-response curves come from the screen itself.

For assay [5], the target named is Cytochrome P450 2C19 (Homo sapiens) (UniProt P33261). As to the kind of experiment: qHTS Assay for Inhibitors and Substrates of Cytochrome P450 2C19 (AID 899). Note: potency is the fitted concentration of half-maximal effect; nearly all actives have a fitted effect of over 60% in size. In a few lines:
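Signal comes from luciferase acting on luciferin released by CYP2C19-mediated hydroxylation of Luciferin-H EGE, 10uM (KM). Assay mix: 5nM enzyme, 50mM KPO4; 60 min at 37C with NADPH regeneration. Data normalized against 57uM ketoconazole.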

Assay [6] deals with DNA dC->dU-editing enzyme APOBEC-3G (Homo sapiens) (UniProt Q9HC16). As to the kind of experiment: qHTS for inhibitors of Vif-A3G interactions: Validation (AID 588379). In a few lines:
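HeLa cells stably expressing Vif and A3G-eYFP, 700 cells/well, incubated overnight at 37 deg C, then exposed to compound overnight at 37 deg C. Inhibition of Vif-mediated degradation read as increased yellow fluorescence (Ex 488/Em 500-530) by laser-scanning cytometry.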

The subject of assay [7] is Zika virus NS2B-NS3 protease. Kind of assay: Primary screen GU AMC qHTS for Zika virus inhibitors (AID 1347154). Note: nearly all actives have a fitted effect of over 70% in size. In a few lines:
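Unlinked Zika NS2B hydrophilic domain–NS3 protease complex at 25 nM in 10 mM Tris-HCl pH 8.0, 0.01% Tween 20, with an AMC peptide substrate. Fluorescence change (340/450 nm) over 15 min at room temperature, normalized to controls, fitted to 4-parameter Hill.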

Assay [8] can be described thus: Primary qHTS for small molecule stabilizers of the endoplasmic reticulum resident proteome: Secreted ER Calcium Modulated Protein (SERCaMP) assay (AID 1508630). In a few lines: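 GLuc-SERCaMP-expressing SH-SY5Y cells, pretreated 16 h with compound, are challenged with thapsigargin to empty ER calcium stores; after 4 h, coelenterazine is added directly to the medium and luminescence is imaged.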

The target in assay [9] is Cytochrome P450 3A4 (Homo sapiens) (UniProt P08684). As to the kind of experiment: qHTS Assay for Activators of Cytochrome P450 3A4 (AID 885). Note: nearly all actives have a fitted effect of over 65% in size. In a few lines:
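Quantitative HTS format: compounds preincubated with 20nM human CYP3A4 and Luciferin-PPXE substrate at KM, reaction started by NADPH regeneration, stopped after 60 min, luciferase luminescence read 20 min later.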

The target in assay [10] is Cytochrome P450 2D6 (Homo sapiens) (UniProt P10635). Kind of assay: qHTS Assay for Inhibitors and Substrates of Cytochrome P450 2D6 (AID 891). Note: potency is the fitted concentration of half-maximal effect; nearly all actives have a fitted effect of over 60% in size. In a few lines: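 Human CYP2D6 (5 nM) with 30 uM Luciferin-ME EGE (at Km) in 100 mM KPO4, compound preincubated 10 min, then NADPH regeneration system for 60 min at room temperature. Luciferin read by luminescence; normalized to 1.43 uM quinidine.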
Sequence of Cytochrome P450 2D6 (Homo sapiens) (P10635 whole entry, looked up): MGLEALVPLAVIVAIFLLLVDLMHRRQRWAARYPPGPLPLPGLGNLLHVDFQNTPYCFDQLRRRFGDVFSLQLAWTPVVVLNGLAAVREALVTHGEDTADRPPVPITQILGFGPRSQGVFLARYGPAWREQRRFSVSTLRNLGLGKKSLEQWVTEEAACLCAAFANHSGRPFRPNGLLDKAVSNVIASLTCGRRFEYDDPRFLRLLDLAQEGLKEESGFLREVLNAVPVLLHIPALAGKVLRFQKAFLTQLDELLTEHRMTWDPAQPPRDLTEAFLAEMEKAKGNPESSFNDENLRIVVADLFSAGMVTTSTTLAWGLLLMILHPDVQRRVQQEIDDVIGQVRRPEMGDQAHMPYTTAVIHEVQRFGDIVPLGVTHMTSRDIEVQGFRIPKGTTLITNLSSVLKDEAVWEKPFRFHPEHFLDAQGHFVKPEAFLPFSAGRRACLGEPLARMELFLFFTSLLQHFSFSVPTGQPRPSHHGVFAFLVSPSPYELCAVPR

Assay [11] has as its target Ubiquitin carboxyl-terminal hydrolase 1 (Homo sapiens) (UniProt O94782). Kind of assay: Inhibitors of USP1/UAF1: Pilot qHTS (AID 504865).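 Note: rhodamine fluorescence freed from ubiquitin-rhodamine substrate followed over time; top concentration of the series differs between compounds; nearly all actives have a fitted effect of over 35% in size.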 An outline of the steps:
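In 50mM HEPES pH 7.8 containing 0.5mM EDTA, 1mM TCEP, 0.1 mg/ml BSA and 0.01% Tween-20, 1nM USP1/UAF1 is exposed to compound for 15 min, then Ub-Rho (150nM final) is added and fluorescence is read over time.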

Assay [12] has as its target Cytochrome P450 1A2 (Homo sapiens) (UniProt P05177). Kind of assay: p450-cyp1a2 (AID 410; calls by dose curve; note: potency is the fitted concentration of half-maximal effect). An outline of the steps:
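Luminescent readout of luciferin formed from Luciferin-ME by human CYP1A2; data normalized against complete inhibition by 57 uM furafylline. Enzyme 20nM, substrate 100uM at Km, 100mM KPO4 buffer, 60 min reaction at room temperature.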

Assay [13] has as its target Cytochrome P450 3A4 (Homo sapiens) (UniProt P08684). As to the kind of experiment: qHTS Assay for Inhibitors and Substrates of Cytochrome P450 3A4 (AID 884). Note: potency is the fitted concentration of half-maximal effect; nearly all actives have a fitted effect of over 50% in size. An outline of the steps:
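20 nM human CYP3A4 with 25 uM Luciferin-PPXE (at KM) in 200 mM KPO4, preincubated 10 min with compound; NADPH regeneration started a 60 min RT reaction. Luciferin detected by luminescence, normalized to 57 uM ketoconazole as full inhibition.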

Sequence of DNA dC->dU-editing enzyme APOBEC-3G (Homo sapiens) (Q9HC16 whole entry, looked up): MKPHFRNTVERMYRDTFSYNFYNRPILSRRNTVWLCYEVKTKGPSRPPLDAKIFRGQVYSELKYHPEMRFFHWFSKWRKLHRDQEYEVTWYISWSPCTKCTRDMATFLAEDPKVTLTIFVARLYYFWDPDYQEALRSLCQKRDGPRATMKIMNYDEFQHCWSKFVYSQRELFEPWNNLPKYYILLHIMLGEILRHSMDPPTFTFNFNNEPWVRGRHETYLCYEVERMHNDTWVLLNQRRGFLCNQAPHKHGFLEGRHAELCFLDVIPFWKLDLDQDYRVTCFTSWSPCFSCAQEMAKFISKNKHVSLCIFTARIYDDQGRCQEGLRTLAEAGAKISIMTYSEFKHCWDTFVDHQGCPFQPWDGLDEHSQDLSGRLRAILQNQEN
Sequence of Cytochrome P450 3A4 (Homo sapiens) (P08684 whole entry, looked up): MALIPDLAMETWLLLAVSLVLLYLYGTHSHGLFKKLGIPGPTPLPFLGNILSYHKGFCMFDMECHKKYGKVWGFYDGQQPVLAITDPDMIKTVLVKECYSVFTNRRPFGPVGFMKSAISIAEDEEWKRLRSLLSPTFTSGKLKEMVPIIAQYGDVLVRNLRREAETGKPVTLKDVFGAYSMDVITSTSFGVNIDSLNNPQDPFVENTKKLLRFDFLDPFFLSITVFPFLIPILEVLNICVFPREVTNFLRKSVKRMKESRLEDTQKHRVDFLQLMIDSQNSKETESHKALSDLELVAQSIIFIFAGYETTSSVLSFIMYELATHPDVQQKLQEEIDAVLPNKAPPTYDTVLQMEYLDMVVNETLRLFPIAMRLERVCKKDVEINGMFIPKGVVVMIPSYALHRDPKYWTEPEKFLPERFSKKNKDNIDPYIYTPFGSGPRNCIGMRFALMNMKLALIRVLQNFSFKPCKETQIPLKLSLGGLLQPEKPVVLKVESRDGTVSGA
Sequence of Glucocorticoid receptor (Homo sapiens) (P04150 whole entry, looked up, the tested form may be a part): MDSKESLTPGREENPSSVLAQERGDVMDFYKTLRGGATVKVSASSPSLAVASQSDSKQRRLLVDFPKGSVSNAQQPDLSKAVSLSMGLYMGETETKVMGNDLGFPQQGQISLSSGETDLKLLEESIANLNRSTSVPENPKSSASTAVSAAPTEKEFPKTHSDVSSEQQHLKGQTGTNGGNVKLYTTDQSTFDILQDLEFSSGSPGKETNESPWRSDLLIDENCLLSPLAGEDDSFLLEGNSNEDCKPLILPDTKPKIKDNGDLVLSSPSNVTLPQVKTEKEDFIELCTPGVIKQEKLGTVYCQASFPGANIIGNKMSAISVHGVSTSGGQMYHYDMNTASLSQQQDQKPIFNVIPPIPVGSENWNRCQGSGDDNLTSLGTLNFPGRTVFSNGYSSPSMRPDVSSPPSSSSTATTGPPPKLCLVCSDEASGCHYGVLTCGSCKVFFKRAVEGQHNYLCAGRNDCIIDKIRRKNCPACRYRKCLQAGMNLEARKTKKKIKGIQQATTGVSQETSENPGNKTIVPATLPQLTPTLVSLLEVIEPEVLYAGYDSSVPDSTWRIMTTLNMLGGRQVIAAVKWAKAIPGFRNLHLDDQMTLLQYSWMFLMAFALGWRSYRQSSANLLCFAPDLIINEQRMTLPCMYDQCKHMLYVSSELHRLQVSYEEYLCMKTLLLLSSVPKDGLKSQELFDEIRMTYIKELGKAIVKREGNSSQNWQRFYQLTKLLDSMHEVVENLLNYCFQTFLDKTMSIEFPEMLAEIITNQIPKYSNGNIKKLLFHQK
Sequence of Ubiquitin carboxyl-terminal hydrolase 1 (Homo sapiens) (O94782 whole entry, looked up): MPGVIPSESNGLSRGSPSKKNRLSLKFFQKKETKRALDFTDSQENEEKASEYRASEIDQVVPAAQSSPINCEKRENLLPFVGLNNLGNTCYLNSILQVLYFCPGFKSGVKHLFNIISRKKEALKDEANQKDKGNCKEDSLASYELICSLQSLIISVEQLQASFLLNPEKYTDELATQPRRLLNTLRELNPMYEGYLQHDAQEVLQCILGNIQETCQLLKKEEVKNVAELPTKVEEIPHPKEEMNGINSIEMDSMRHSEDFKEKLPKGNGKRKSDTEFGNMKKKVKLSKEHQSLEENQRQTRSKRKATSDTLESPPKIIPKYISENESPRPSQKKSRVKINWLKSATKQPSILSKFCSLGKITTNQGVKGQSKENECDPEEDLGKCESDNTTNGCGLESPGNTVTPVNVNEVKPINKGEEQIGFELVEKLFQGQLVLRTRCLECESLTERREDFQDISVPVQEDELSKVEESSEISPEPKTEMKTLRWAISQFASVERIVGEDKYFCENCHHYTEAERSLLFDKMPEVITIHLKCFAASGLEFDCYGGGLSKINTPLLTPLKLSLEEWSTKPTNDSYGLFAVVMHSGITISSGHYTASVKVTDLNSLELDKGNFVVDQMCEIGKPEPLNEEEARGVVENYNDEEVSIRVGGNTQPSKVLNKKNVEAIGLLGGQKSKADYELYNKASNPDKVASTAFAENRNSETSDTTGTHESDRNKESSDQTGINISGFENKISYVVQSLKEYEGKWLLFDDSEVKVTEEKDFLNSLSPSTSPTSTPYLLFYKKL
Sequence of Cytochrome P450 1A2 (Homo sapiens) (P05177 whole entry, looked up): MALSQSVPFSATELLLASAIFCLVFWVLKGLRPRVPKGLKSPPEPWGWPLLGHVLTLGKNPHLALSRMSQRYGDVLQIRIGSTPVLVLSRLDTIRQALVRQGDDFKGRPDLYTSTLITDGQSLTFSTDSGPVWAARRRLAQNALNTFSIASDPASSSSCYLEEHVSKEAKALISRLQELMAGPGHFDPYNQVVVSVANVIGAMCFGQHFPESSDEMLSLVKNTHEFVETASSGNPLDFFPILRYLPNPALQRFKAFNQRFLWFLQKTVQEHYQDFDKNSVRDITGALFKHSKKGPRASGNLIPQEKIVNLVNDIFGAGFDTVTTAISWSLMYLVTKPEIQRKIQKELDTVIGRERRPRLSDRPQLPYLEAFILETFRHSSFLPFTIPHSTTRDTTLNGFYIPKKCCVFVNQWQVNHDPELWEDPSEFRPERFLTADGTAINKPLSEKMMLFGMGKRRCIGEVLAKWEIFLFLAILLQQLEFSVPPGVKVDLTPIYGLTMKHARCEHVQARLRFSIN
Sequence of Cytochrome P450 2C19 (Homo sapiens) (P33261 whole entry, looked up): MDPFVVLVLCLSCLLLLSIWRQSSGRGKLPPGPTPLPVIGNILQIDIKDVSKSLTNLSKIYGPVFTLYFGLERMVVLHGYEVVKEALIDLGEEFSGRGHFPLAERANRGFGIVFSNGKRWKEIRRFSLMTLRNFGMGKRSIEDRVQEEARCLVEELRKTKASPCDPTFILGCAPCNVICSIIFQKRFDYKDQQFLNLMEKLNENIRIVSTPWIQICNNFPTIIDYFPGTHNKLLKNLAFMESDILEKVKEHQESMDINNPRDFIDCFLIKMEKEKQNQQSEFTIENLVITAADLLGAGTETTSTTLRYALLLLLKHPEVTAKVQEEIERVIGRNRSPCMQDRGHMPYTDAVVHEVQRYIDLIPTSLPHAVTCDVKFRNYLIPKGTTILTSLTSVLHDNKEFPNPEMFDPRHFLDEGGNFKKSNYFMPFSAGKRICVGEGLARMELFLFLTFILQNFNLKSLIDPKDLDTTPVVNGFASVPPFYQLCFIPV

As for `CSc1nc(NC2CCCC2)c([N+](=O)[O-])c(NC2CCCC2)n1`, the Potency in assay [1] is over 46 µM; in assay [2] it was over 46 µM; in assay [5], 5.01 µM (active). The Potency entry in assay [3], in assay [4], in assay [6], in [7] and in [8] was “inactive” each time.
On to `COCCNC(=O)COc1ccc(OCCNC[C@@H](O)COc2ccccc2)cc1`, for which the Potency in assay [1] is over 46 µM; in assay [2], over 46 µM; in assay [10] it was 5.01 µM (active). Moreover, the Potency entry in assay [3], in [4], in [9], in [11], in [6] and in [7] was “inactive” in each case. Further, the Potency entry in assay [8] is “inactive”.
As for `O=c1nc2ccccc2c2n1C[C@H](CN1CCN(c3ccccc3)CC1)N2`, the Potency in assay [1] and in assay [2] was over 46 µM each time. For the same molecule, the Potency entry in assay [3], in assay [4], in [11], in assay [6], in assay [7] and in assay [8] was “inactive” each time.
Consider `CC(C)(C)c1cc(O)c(C(C)(C)C)cc1O`, for which the Potency in assay [1] and in assay [2] was over 46 µM in each case. In addition, the Potency result in assay [6], in assay [7] and in assay [8] was “inactive” in each case.
For the molecule `C[C@H](O)CO[C@H]1[C@H]2O[C@H]3[C@H](O)[C@@H](O)[C@@H](O[C@H]4[C@H](O)[C@@H](O)[C@@H](O[C@H]5[C@H](O)[C@@H](O)[C@@H](O[C@H]6[C@H](O)[C@@H](OC[C@H](C)O)[C@@H](O[C@H]7[C@H](O)[C@@H](OC[C@H](C)O)[C@@H](O[C@H]8[C@H](O)[C@@H](O)[C@@H](O[C@@H]([C@@H]1O)[C@@H](CO)O2)O[C@@H]8CO)O[C@@H]7CO)O[C@@H]6CO)O[C@@H]5CO)O[C@@H]4CO)O[C@@H]3CO`, the Potency in assay [1] and in [2] was over 46 µM throughout. Moreover, the Potency entry in [3], in assay [11], in [6], in assay [7] and in [8] was “inactive” each time.
As for `CCCCC(=O)NCCc1c(Cc2ccccc2)[nH]c2ccccc12`, the Potency is 3.16 µM (active) in assay [12], over 46 µM in assay [2] and 0.794 µM (active) in assay [13]. The Potency result in [3], in assay [9], in assay [6], in assay [7] and in assay [8] was “inactive” each time.
Regarding `CC#CCOC(=O)C1=CCCN(C)C1`, the Potency in [1] and in assay [2] was over 46 µM in each case. Also, the Potency entry in [3], in assay [4], in assay [11], in assay [6], in assay [7] and in assay [8] was “inactive” throughout.
With `CCS(=O)(=O)N1CCC[C@H]2CN3CCc4cc(OC)ccc4[C@@H]3C[C@@H]21`, the Potency in assay [1] was over 46 µM; in assay [2], over 46 µM; in assay [13], 5.01 µM (active). For the same molecule, the Potency result in [3], in assay [9], in [11], in assay [6], in [7] and in [8] was “inactive” in each case.
Take `NS(=O)(=O)c1cccc2c1c([N+](=O)[O-])cc1[nH]c(=O)c(=O)[nH]c12`: the Potency in assay [1] and in [2] was over 46 µM each time. For the same molecule, the Potency result in assay [3], in assay [6], in assay [7] and in assay [8] was “inactive” in each case.
Take `NCCCCCCNS(=O)(=O)c1cccc2ccccc12`: the Potency was over 46 µM in [1], over 46 µM in assay [2] and 6.31 µM (active) in assay [13]. For the same molecule, the Potency entry in assay [3], in assay [4], in [9], in assay [6], in assay [7] and in [8] was “inactive” throughout.
Consider `N=C(N)S/C=C\C(=O)O`, for which the Potency in assay [1] and in assay [2] was over 46 µM each time. The Potency entry in [3], in assay [6], in assay [7] and in assay [8] was “inactive” each time.
Consider `C[N+]1(C)CCc2cc3c(cc2[C@@H]1[C@@H]1C(=O)Oc2c1ccc1c2OCO1)OCO3`, for which the Potency in assay [1] and in assay [2] was over 46 µM in each case. For the same molecule, the Potency entry in [3], in assay [4], in assay [9], in [6], in [7] and in [8] was “inactive” each time.
